Most compounds without a hit are left out; they make up all but 11% or so of the library.
Pf growth 48h: P. falciparum growth inhibition at 48 hours (one generation). AID 504832. P. falciparum luciferase growth in erythrocytes, 48 h. hit rate 5.9% among 310,000. Potency, µM (top dose mostly 28.7 µM), inactives show top-dose activity change, negative = inhibition, most hits filed as inhibitors; further: on the % scale 0 is the no-effect control and ±100 the full control effect
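Luciferase-expressing parasites in RBCs, 2% Hct / 0.1% parasitemia final; RPMI 1640 + 0.5% Albumax; 37 C, 5% CO2, one generation; luminescence read-out, lower signal = inhibition.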
Sm TGR block: S. mansoni TGR enzyme inhibition; Q962Y6; purified TGR, DTNB reduction, TNB absorbance 405 nm; Potency, µM (top dose mostly 114 µM), inactives show at the highest dose activity change, negative = inhibition, actives largely listed as inhibitors; hit rate 3% among 360,000; AID 485364; further: on the % scale 0 is the no-effect control and ±100 the full control effect; nearly all actives have a fitted effect of over 60% in size
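First, TGR (20 nM dispensed) and NADPH were mixed with compound. Second, a 15 min room-temperature incubation followed. Third, further NADPH and then DTNB were added to start the reaction. Finally, TNB absorbance was monitored kinetically.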
NS1 function inh: blocks influenza NS1 protein function; Potency, µM (titrated, usually from 46.1 µM), without a hit: at the highest dose activity, positive = more growth; hit rate 0.4% among 270,000; AID 2326; calls by dose curve; further: actives are rising curves; nearly all actives have a fitted effect of over 50% in size
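Growth recovery, yeast-based: influenza A NS1 expressed in S. cerevisiae causes slow growth, and suppressors are detected by OD600. The parent strain without NS1 is used as positive control.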
AMA1 RON2 block: disrupts binding of P. falciparum AMA1 to RON2; AlphaScreen AMA1-biotinylated RON2 peptide binding; Potency, µM (top dose mostly 58.2 µM), without a hit: at the highest dose activity change, negative = inhibition, most hits filed as inhibitors; hit rate 0.2% among 360,000; AID 720542;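 further: 0% = vehicle wells and -100% = peptide control; nearly all actives have a fitted effect of over 45% in size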
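AMA1 (3D7) with his tag at 25 nM final met compounds first, then biotinylated RON2 peptide at 25 nM; detection used donor plus acceptor beads, 10 µg/mL apiece, read by AlphaScreen after 30 min at room temperature.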
Pf growth 96h: P. falciparum growth inhibition at 96 hours | AID 504834 | hit rate 6.9% among 320,000 | P. falciparum luciferase reporter growth, 96 h | Potency, µM (titrated, usually from 28.7 µM), for inactives: at the top dose activity change, negative = inhibition, actives largely listed as inhibitors; further: on the % scale 0 is the no-effect control and ±100 the full control effect
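Infected RBCs, 2% Hct / 0.05% parasitemia final; luciferase-reporter P. falciparum; cpd 96 h, 37 C, 5% CO2; luciferase detection reagent; luminescence.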
An asterisk follows results filed as active; [ ] = remark or other dose. Unless noted, the call rests on the fitted dose curve; in most records, active means well fitted curve in the direction sought with a large enough effect; inconclusive means small, poorly fitted or top-dose-only effect, or another doubt; inactive means no such curve, though single readings can be large; an effect the other way counts as inactive or inconclusive. Potency means the concentration at half of the fitted maximal effect.

What do the screens show for `Cc1ccc2[nH]c3c(c2c1)SC(C)(C)CC3=O`?
Pf growth 48h: -18%; Sm TGR block: -11%; AMA1 RON2 block: 2%; Pf growth 96h: inactive

How did CCC(C)(C)NC(=O)C1CCCN(S(=O)(=O)c2ccc3c(c2)CC(C)N3C(=O)C2CC2)C1 (stereo not given) do in these assays?
Pf growth 48h: inconclusive; Sm TGR block: -18%; NS1 function inh: -12%; AMA1 RON2 block: 7%; Pf growth 96h: -9%

How did COC(=O)[C@@H]1C[C@H]1[C@@H](NC(=O)c1cc(C)on1)c1ccccc1 do in these assays?
AMA1 RON2 block: 10%

How did Cc1ccc(-n2nc3c(=O)n(CC(=O)NCCc4ccc(Cl)cc4)nc(C)c3c2C)cc1 do in these assays?
Pf growth 48h: 20%; Sm TGR block: 0%; NS1 function inh: 12%; AMA1 RON2 block: 5%; Pf growth 96h: 0.93µM*

What do the screens show for `S=c1nc(C2CCCCC2)[nH]c2ccccc12`?
Pf growth 48h: -13%; Sm TGR block: -7%[57.1 µM]; NS1 function inh: 3%; AMA1 RON2 block: 50%; Pf growth 96h: 2.3µM*

Results for CCCCn1cnc2c(SCc3ccccc3Cl)nc(N)nc21 ?
AMA1 RON2 block: -8%

What do the screens show for `CCOc1ccccc1OCCCC(=O)N1CCN(S(=O)(=O)c2cc(F)ccc2F)CC1`?
AMA1 RON2 block: -5%

How did CN(C)c1ccc(CN(C(=O)c2ccco2)C2CCS(=O)(=O)C2)cc1 (stereo not given) do in these assays?
Pf growth 48h: 56%; Sm TGR block: -2%; NS1 function inh: 3%; AMA1 RON2 block: 14%; Pf growth 96h: 5.2µM*

Results for COc1ccccc1CN1CCCC(N2CCN(c3ccccc3OC)CC2)C1 (stereo not given) ?
Pf growth 48h: -7%; Sm TGR block: -13%; NS1 function inh: 14%; AMA1 RON2 block: 6%; Pf growth 96h: 4.7µM*

Results for O=C(Nc1ccc(Cl)cc1)C1CC2CCCC(C1)C2=O (stereo not given) ?
Pf growth 48h: -10%; Sm TGR block: -7%; NS1 function inh: -4%; AMA1 RON2 block: 25%; Pf growth 96h: -20%

What do the screens show for `Brc1ccc(-c2nnc3ccc(N4CCN(c5ccccc5)CC4)nn23)cc1`?
Pf growth 48h: inconclusive; Sm TGR block: 0%; NS1 function inh: -13%; AMA1 RON2 block: 0%; Pf growth 96h: 12µM*

How did CCCCNC(=O)CSc1nnc(-c2cccc(S(=O)(=O)N3CCOCC3)c2)o1 do in these assays?
Pf growth 48h: 13µM*; Sm TGR block: -2%; AMA1 RON2 block: -9%; Pf growth 96h: inconclusive

What do the screens show for `O=c1cc(-c2ccccc2)c2ccc(O)c(CN3CCCCC3)c2o1`?
Pf growth 48h: 10µM*; Sm TGR block: -29%; NS1 function inh: inconclusive; AMA1 RON2 block: 6%; Pf growth 96h: 27%

What do the screens show for `CN(CC(=O)Nc1cccc(F)c1)C(=O)c1cn(-c2ccccc2)nc1-c1ccc(Cl)cc1`?
Pf growth 48h: 15µM*; Sm TGR block: 6%; AMA1 RON2 block: -7%; Pf growth 96h: inconclusive

What do the screens show for `Cc1ccc(NC(=O)CN(C)S(=O)(=O)c2cccc3cccnc23)cc1C`?
Pf growth 48h: 15%; Sm TGR block: -9%; NS1 function inh: 12%; AMA1 RON2 block: -9%; Pf growth 96h: 13µM*

Results for CN1CCN(C(=O)c2cc3c(c(-c4cccc(-c5cccnc5)c4)n2)[C@@H](CCO)N(C(=O)CC2CC2)C3)CC1 ?
AMA1 RON2 block: 7%

What do the screens show for `Cc1cc(NS(=O)(=O)c2ccc(NC(=O)COc3ccc(C#N)cc3)cc2)nc(C)n1`?
AMA1 RON2 block: -3%

How did Cc1noc(C)c1S(=O)(=O)N(CC(=O)O)c1ccc2c(c1)OCO2 do in these assays?
Pf growth 48h: 44%; Sm TGR block: -34%; NS1 function inh: -3%; AMA1 RON2 block: -5%; Pf growth 96h: 5.9µM*

What do the screens show for `O=C(OCC(=O)c1ccc(Cl)s1)c1cncc(Br)c1`?
AMA1 RON2 block: -6%

Results for CCOc1ccc(NC(=O)CCC(=O)Nc2cc(OC)c(NC(=O)c3ccco3)cc2OC)cc1 ?
Pf growth 48h: -1%; Sm TGR block: 6%; NS1 function inh: 5%; AMA1 RON2 block: -21%; Pf growth 96h: inconclusive

What do the screens show for `O=C1CC2CCCN2C=C1I` (stereo not given)?
AMA1 RON2 block: -7%

Results for COc1ccc(CNC(=O)CSc2nnc(NC(=O)c3ccccc3F)s2)cc1 ?
Pf growth 48h: 128%; Sm TGR block: 4%; NS1 function inh: -3%; AMA1 RON2 block: -1%; Pf growth 96h: 2%

Results for CC(=O)NCCC1CCN(C(=O)c2cc(COc3ccc(C)nc3)on2)CC1 ?
Pf growth 48h: 19%; Sm TGR block: -5%; NS1 function inh: 3%; AMA1 RON2 block: -7%; Pf growth 96h: -12%

How did CCn1c(SCc2ccccc2F)nc(=O)c2c(C(=O)OC)cc(C3CC3)nc21 do in these assays?
Sm TGR block: 6%

Results for O=C(CCCSc1ccccc1)Nc1ccc(Cl)c(S(=O)(=O)N2CCOCC2)c1 ?
Pf growth 48h: 13µM*; Sm TGR block: -11%; AMA1 RON2 block: 6%; Pf growth 96h: 10µM*

How did Cc1cc(C(=O)NC(C)C2CC2)c(Cl)cc1Cl (stereo not given) do in these assays?
Pf growth 48h: 4%; Sm TGR block: 5%; NS1 function inh: -1%; AMA1 RON2 block: 16%; Pf growth 96h: 47%

Results for O=C(C1=C[C@@H](c2ccc(Br)cc2)C[C@@H](OCc2ccc(CO)cc2)O1)N1CCN(Cc2ccccc2)CC1 ?
Pf growth 48h: inconclusive; Sm TGR block: 25µM*; NS1 function inh: -5%; AMA1 RON2 block: -17%; Pf growth 96h: 12µM*

What do the screens show for `CCc1ccc(CN(C)CC(O)COc2cccc3ccccc23)cc1` (stereo not given)?
Pf growth 48h: 0%; Sm TGR block: -24%; NS1 function inh: -20%; AMA1 RON2 block: -15%; Pf growth 96h: inconclusive

What do the screens show for `CN1CCc2c(sc3nc(SCC(=O)NCc4ccco4)n(-c4ccccc4)c(=O)c23)C1`?
Pf growth 48h: 9.3µM*; Sm TGR block: -23%; NS1 function inh: 15%; AMA1 RON2 block: -14%; Pf growth 96h: 0.93µM*

Results for O=C(O)c1ccc(Oc2ccc(C(F)(F)F)cn2)cc1 ?
Pf growth 48h: -4%; Sm TGR block: 5%; AMA1 RON2 block: -18%; Pf growth 96h: 16%

How did Cc1c(CNCCc2ccc(Cl)cc2)c(C(=O)O)c(C)n1-c1ccccc1 do in these assays?
Pf growth 48h: 12%; Sm TGR block: 11µM*; NS1 function inh: 2%; AMA1 RON2 block: 0%; Pf growth 96h: 12µM*

How did CC(=O)c1cccc(NC(=O)COC(=O)c2ccccc2C)c1 do in these assays?
Pf growth 48h: 64%; Sm TGR block: -16%; NS1 function inh: -25%; AMA1 RON2 block: 7%; Pf growth 96h: 89%
